An excerpt weighted towards active compounds, which were near 12% of everything screened.
JMJD2A Tudor inh – inhibitors of human JMJD2A Tudor domain. O75164. AlphaScreen JMJD2A-Tudor / H3K4me3 peptide binding. Potency, µM (top dose mostly 114 µM), without a hit: top-dose activity change, negative = inhibition, most hits filed as inhibitors. 390,000 compounds, 4.4% hits. AID 504339; further: on the % scale 0 is the no-effect control and ±100 the full control effect; nearly all actives have a fitted effect of over 50% in size
G9a block – inhibitors of human histone lysine methyltransferase G9a | 350,000 compounds, 8.8% hits | Potency, µM (highest dose often 102 µM), inactives show at the highest dose activity, negative = inhibition, hits mostly inhibitors | G9a H3K9 monomethylation, AlphaScreen, 2 h | Q96KQ7; further: on the % scale 0 is the no-effect control and ±100 the full control effect; nearly all actives have a fitted effect of over 75% in size
Target sequence (Q96KQ7 913-1193 limits assumed): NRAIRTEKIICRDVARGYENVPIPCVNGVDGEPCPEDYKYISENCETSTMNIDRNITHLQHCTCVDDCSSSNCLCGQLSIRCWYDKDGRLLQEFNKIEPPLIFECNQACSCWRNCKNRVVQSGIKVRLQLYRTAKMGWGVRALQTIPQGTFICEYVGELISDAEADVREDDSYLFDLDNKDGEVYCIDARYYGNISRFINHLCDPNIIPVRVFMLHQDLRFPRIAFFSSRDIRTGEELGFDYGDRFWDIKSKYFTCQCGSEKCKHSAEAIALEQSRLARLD
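Chemiluminescent proximity detection of H3K9 monomethylation, read after 10 min bead incubation in the dark. Reaction: 20 nM G9a, 500 nM biotin-H3K9 peptide, 20 uM SAM cofactor, 2 h, room temperature, following 15 min enzyme-compound preincubation.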
L3MBTL1 inh – blocks human L3MBTL1 | AlphaScreen L3MBTL1–H3K9me1 peptide binding | Potency, µM (doses to about 57.1 µM), for inactives: at the highest dose activity, negative = inhibition, usual class: inhibitors | 230,000 compounds, 0.66% hits | AID 485360 | Q9Y468; further: on the % scale 0 is the no-effect control and ±100 the full control effect; nearly all actives have a fitted effect of over 60% in size
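AlphaScreen assay: L3MBTL1 (50 nM final) was preincubated 30 min at room temperature with biotinylated H3(1-15)K9me1 peptide (75 nM final), then 30 min with library compounds; streptavidin donor and nickel chelate acceptor beads (10 ug/mL final) added, 30 min dark.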
HP1b chromo inh – blocks HP1-beta chromodomain binding to methylated histone tails. AlphaScreen HP1-beta / biotin-H3K9me3 peptide binding. Potency, µM (doses to about 114 µM), inactives show at the highest dose activity change, negative = inhibition, usual class: inhibitors. 390,000 compounds, 0.56% hits; further: nearly all actives have a fitted effect of over 70% in size
Target sequence (P83916 whole entry, looked up): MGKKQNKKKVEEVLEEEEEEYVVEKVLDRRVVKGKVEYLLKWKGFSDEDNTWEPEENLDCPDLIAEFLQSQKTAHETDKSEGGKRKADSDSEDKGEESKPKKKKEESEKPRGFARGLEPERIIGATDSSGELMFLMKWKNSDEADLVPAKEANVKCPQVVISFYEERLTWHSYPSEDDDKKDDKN
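Compound inhibition of the preformed complex between 50 nM HP1-beta and 50 nM biotinylated H3K9me3 peptide was read by AlphaScreen. Buffer was PBS pH 7.4 with 0.01% Tween-20. Incubations ran 30 min at room temperature, with 10 ug/mL donor/acceptor beads.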
BAZ2B block – blocks human BAZ2B; Q9UIF8; AlphaScreen BAZ2B-H3K14Ac peptide displacement; Potency, µM (doses to about 114 µM), for inactives: at the highest dose activity change, negative = inhibition, most hits filed as inhibitors; 360,000 compounds, 4.4% hits; AID 504333; further: on the % scale 0 is the no-effect control and ±100 the full control effect; nearly all actives have a fitted effect of over 60% in size
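BAZ2B (50 nM) with biotin-H3(5-23)K14Ac peptide (50 nM) in PBS pH 7.4, 0.01% Tween-20, preformed 30 min, then compound 30 min at room temperature; top concentration 110uM. AlphaScreen streptavidin donor/nickel chelate acceptor beads (10 ug/mL final), 20 min dark, signal read.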
Sfp PPTase inh – blocks B. subtilis Sfp PPTase activity | Q9F4F7 | Biochemical Sfp PPTase activity, qHTS | Potency, µM, inactives show largest response in the series, negative = inhibition, actives largely listed as inhibitors | 310,000 compounds, 3.5% hits | AID 1490;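 further: the enzyme is Sfp with the accession as filed and its product quenches rhodamine fluorescence; 0% = enzyme reaction without inhibitor and -100% = no enzyme wells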
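Compounds were incubated with enzyme (final 15 nM) for 15 min at room temperature before substrate addition started the reaction. Fluorescence at 525 nm excitation, 598 nm emission was recorded immediately and after 30 minutes.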
Active calls of the source: *; ? = inconclusive; / = no result given; ! = repeats disagree; [ ] = remark or other dose. The call rests on the fitted dose curve; in most records, active means well fitted curve in the direction sought with a large enough effect; inconclusive means small, poorly fitted or top-dose-only effect, or another doubt; inactive means no such curve, though single readings can be large; an effect the other way counts as inactive or inconclusive. Potency means the concentration at half of the fitted maximal effect.

SMILES | JMJD2A Tudor inh | G9a block | L3MBTL1 inh | HP1b chromo inh | BAZ2B block | Sfp PPTase inh
Cc1cc(C(=O)CSc2nc3ccccc3c(=O)[nH]2)c(C)n1C | -29% | ? | / | 19% | -36% | -28%
Cc1cc2c(n1-c1ccc(C(=O)NCCc3ccc(Cl)cc3)cc1)CCCC2 | -27% | -5%[59 µM] | / | 21% | -20% | /
COC(=O)c1ccccc1N=C(SC)N(C)C | -19% | 16µM* | 10% | 3% | -2% | -17%
Cc1cc2c(Nc3ccc(C(=O)O)cc3)ncnc2s1 | -9% | / | -3% | 30% | -3% | 4%
Cc1ccccc1CNC(=O)c1cc2cc(S(=O)(=O)N3CCCCC3)ccc2n1C | -27% | 7%[59 µM] | / | 14%[57 µM] | 1% | /
COc1ccc(-c2nc(CN3CCN(C(=O)c4ccco4)CC3)c(C)o2)cc1OC | -19% | 56µM* | / | 19% | 14%[57.1 µM] | 6%
S=C(Nc1ccccc1)N(Cc1ccccc1)Cc1ccncc1 | -6% | -7%[59 µM] | 0% | 40% | -12% | 8%
C(=N\Nc1nc2ccccc2s1)/c1cccs1 | -29% | -7%[59 µM] | -15% | -3% | ? | -29%
COC(=O)c1ccc(C(NC(=O)OCc2ccccc2)/C(=C/[C@@H](C)C(=O)NCc2ccc(-c3ccccc3)cc2)c2cccnc2)cc1 (stereo not given in full) | / | / | / | / | / | 28%
CCOc1ccc(NC(=O)CSc2nnc(-c3ccc(OCC)cc3)o2)cc1 | -13% | -26%[59 µM] | / | 44% | 2% | /
COc1cccc(NC(=S)NCCc2ccccn2)c1 | -14% | 28µM* | 1% | 21% | 56µM* | ?
Cc1nn(C)c(Sc2ccccc2N)c1[N+](=O)[O-] | 18µM* | 7.9µM* | -14% | -17% | -37% | 3.5µM*
Cc1ccc(C)c(N2CCN(C(c3ccccc3)c3nnc(-c4ccccc4F)o3)CC2)c1 (stereo not given) | -4% | -49%[59 µM] | / | 38% | -18% | /
Cc1ccc(-c2nnn(CC(=O)N(Cc3ccco3)C(C(=O)NC(C)(C)C)c3cccs3)n2)o1 (stereo not given) | -25% | 13µM* | -14% | 20% | ? | ?
CN1C=CC=C/C1=C1\SC(=S)N(N)C1=O | 1% | 28µM* | 2% | 30% | -27% | -64%
CC(C)C(c1nnnn1Cc1cccs1)N1CCN(C(=O)c2ccco2)CC1 (stereo not given) | ? | / | 3% | -16% | -8% | 18µM*
COc1ccc(NC(=S)N2CCN(c3ccc([N+](=O)[O-])cc3)CC2)cc1OC | ? | / | 26% | -3% | -33% | 22µM*
COc1ccc(-c2cc(-c3ccccc3)nc3c2COc2ccc(F)cc2-3)cc1 | 17% | 6%[59 µM] | / | 36% | 1% | /
COc1ccc(OC)c(Nc2nc(N(C)c3ccccc3)nc(N)c2[N+](=O)[O-])c1 | ? | 35µM* | / | -17% | ? | -6%
CCOC(=O)C1CCN(C(=O)Cn2c(-c3cccs3)cc3cc(Cl)ccc32)CC1 | -2% | 3%[59 µM] | / | 33% | 1% | /
Nc1nc(=S)n(-c2ccccc2)[nH]1 | 3.5µM* | 10µM* | / | ? | ? | 28µM*
Cc1cc2nc(-c3cccc(NC(=O)COc4ccc(Cl)c(C)c4)c3)oc2cc1C | 2% | 3%[59 µM] | / | 25% | -11% | /
Cc1ccccc1CNCCCSc1nnnn1-c1ccccc1 | -12% | -8%[59 µM] | / | 39% | -17% | /
O=C(c1ccc2c(c1)N(Cc1ccc(F)cc1)C(=O)c1ccccc1S2(=O)=O)N1CCN(Cc2ccccc2)CC1 | -22% | -27%[59 µM] | / | 10% | -25% | /
O=C(Cn1ncc2c3ccccc3n(Cc3ccccc3)c2c1=O)Nc1ccccc1C(F)(F)F | -10% | 0%[59 µM] | / | 42% | 13% | /
SMILES | JMJD2A Tudor inh | G9a block | L3MBTL1 inh | HP1b chromo inh | BAZ2B block | Sfp PPTase inh
CCOC(=O)c1ccc(-n2c(CCC(=O)O)ccc2-c2ccc(F)cc2)cc1 | -35% | 45µM* | / | 2% | -36% | -2%
O=C(O)CSc1nnc(-c2cccs2)n1-c1ccc(Cl)cc1 | 18µM* | ? | / | ? | -18% | 26%
S=C(Nc1ccccn1)NC1CCCCC1 | -14% | -125%[12.7 µM] | -24% | 17% | ? | ?
Cc1ccc(N2C(=O)CCSC23C(=O)N(Cc2ccc(F)cc2)c2ccccc23)cc1 (stereo not given) | -32% | ? | / | -5% | -10%[57.1 µM] | /
CCCCN1CN(S(=O)(=O)c2ccc(OC)cc2)c2nc3ccccc3nc21 | -20% | 35µM* | / | 38% | ? | -22%
O=S1(=O)c2ccccc2N=NN1Cc1ccc(Cl)cc1 | 79µM* | 0.63µM* | / | -18% | ? | 50µM*
COc1ccc(S(=O)(=O)N2CCC(N3CCN(Cc4ccccc4)CC3)CC2)cc1 | 5.6µM* | 22µM* | / | ? | 25µM* | ?
CCN(CC)CCCNC(=O)c1c(C)oc2ncn(CC(C)C)c(=O)c12 | -10% | -25%[59 µM] | / | 16% | 9%[57.1 µM] | /
O=[S+]([O-])(c1c(F)cccc1F)N1CCN([S+](=O)([O-])c2csc3ccccc23)CC1 | -16% | / | / | / | / | /
COc1ccc(-c2cc3nc(C)c(CCC(=O)N4CCN(c5cccc(Cl)c5)CC4)c(C)n3n2)c(OC)c1 | -23% | ? | / | 28% | ? | /

Compound activity deposited in PubChem by National Center for Advancing Translational Sciences (NCATS).
